A selection: hits, their analogues and other compounds. The true share with any hit is near 4.7%.
ATXN viability: Viability Counterscreen for Primary qHTS for Inhibitors of ATXN expression. S2 cells (HEK-293 line with an ATXN2-luciferase reporter) viability, CellTiter-Fluor protease fluorescence, 24 h. Potency, µM (doses to about 56.7 µM), usual class: cytotoxic. actives 0.49% (n = 400,000); also: nearly all actives have a fitted effect of over 40% in size
DRD3 agonist: qHTS of D3 Dopamine Receptor Agonist: qHTS; D(3) dopamine receptor (Homo sapiens), P35462; D3R DiscoveRx beta-arrestin cells, luminescence, 90 min; max activation, %; actives 0.58% (n = 410,000); in the data active = max activation above about 30%
Target sequence (P35462 whole entry, looked up): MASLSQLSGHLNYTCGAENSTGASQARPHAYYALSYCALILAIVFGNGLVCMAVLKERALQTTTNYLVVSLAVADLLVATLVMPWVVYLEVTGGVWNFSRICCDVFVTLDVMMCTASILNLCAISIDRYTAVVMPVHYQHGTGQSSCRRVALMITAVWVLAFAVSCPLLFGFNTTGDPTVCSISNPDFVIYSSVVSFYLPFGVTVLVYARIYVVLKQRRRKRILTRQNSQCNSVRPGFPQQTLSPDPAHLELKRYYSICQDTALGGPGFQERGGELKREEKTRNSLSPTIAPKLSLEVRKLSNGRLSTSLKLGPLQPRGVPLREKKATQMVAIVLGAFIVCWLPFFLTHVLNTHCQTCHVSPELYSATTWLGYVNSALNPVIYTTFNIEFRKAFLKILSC
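Agonist-mode cell screen: cells plated at 1500/well and incubated overnight at 37 °C, then exposed to library compounds for 90 min at 37 °C. Detection reagent was added for 30–60 min at room temperature, and luminescence was read.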
ATXN2 expr inh: Primary qHTS for Inhibitors of ATXN expression; actives 0.72% (n = 360,000); AID 1745845, 2022; HEK-293 ATXN2-luciferase reporter, luminescence, 24 h; Potency, µM (highest dose often 57 µM), actives largely listed as inhibitors; also: nearly all actives have a fitted effect of over 55% in size
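qHTS (up to 57 uM final) was run with 24 h compound exposure of reporter cells at 37 °C. Each well was multiplexed: SteadyGlo luminescence measured ATXN2-luciferase expression after a fluorogenic Gly-Phe-AFC viability readout (25 uM final).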
TGFb inhibitor: qHTS for Inhibitors of TGF-b; HepG2 CAGA-GFP TGF-b/SMAD3 reporter, GFP fluorescence, 18 h; TGF-beta stimulated, 500 pg/mL final; Potency, µM (series often up to 46.1 µM), usual class: inhibitors; actives 1.2% (n = 410,000); AID 588855, 2011; also: nearly all actives have a fitted effect of over 65% in size
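HEPG2 CAGA-GFP reporter cells (1000/well, DMEM with 1% FBS) received compounds, then recombinant TGF-beta at 500 pg/mL final for 18 hours at 37 degrees C. Per-cell GFP summed per well was normalised to unstimulated and stimulated DMSO controls before curve fitting.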
HepG2 tox: qHTS for Inhibitors of TGF-b: Cytotox Counterscreen | HepG2 CAGA-GFP viability, ATP luminescence, 18 h | Potency, µM (series often up to 46.1 µM), hits mostly cytotoxic | actives 0.76% (n = 410,000)
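HepG2 CAGA-GFP cells (1000/well, DMEM with 1% FBS) received compound, then TGF-beta at 500 pg/mL final, and were incubated 18 hours at 37 degrees C. Viability was read by CellTiter-Glo luminescence. Media-only wells were set as complete cell-killing and DMSO as no toxicity.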
D3 antag: qHTS of D3 Dopamine Receptor Antagonist: qHTS; D3R cells, DiscoveRx beta-arrestin luminescence, antagonist mode; hits give low values; actives 2.5% (n = 360,000); D(3) dopamine receptor (Homo sapiens), P35462; max response, negative = inhibition, %; in the data active = max response below about -50%; inconclusive = no clear call, values can overlap the other calls
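Cells expressing the human receptor were seeded at 1500 cells/well, incubated overnight at 37 degrees C in 5% CO2, then exposed to library compounds with dopamine controls for 90 minutes at 37 degrees C before luminescent detection.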
Of the large screens only hits and unclear results are named; the others gave an inactive call. Unless noted, calls follow the shape of the dose curve; as a rule, active = well fitted curve in the direction sought with a large enough effect; inconclusive = small, poorly fitted or top-dose-only effect, or another doubt; inactive = no such curve, though single readings can be large; an effect the other way counts as inactive or inconclusive.

O=C1CC(c2ccccc2)Cc2[nH]c(=O)c(C(=O)Nc3ccc(OC(F)(F)F)cc3)cc21 (configuration not stated)	ATXN viability 25µM (no result: D3 antag)
Cc1ccccc1C(=O)NC(=S)Nc1ccc(S(=O)(=O)N2CCOCC2)cc1	D3 antag -54
CC1CCC(NC(=O)Cn2c(=O)oc3ccccc32)CC1 (configuration not stated)	D3 antag -51
COC(=O)[C@H](C)N(Cc1ccc(Cl)c(Cl)c1)S(=O)(=O)CCN1CCN(c2ccccc2)CC1	TGFb inhibitor 11µM, D3 antag -71
NS(=O)(=O)c1ccc(Sc2nc3ccccc3s2)c([N+](=O)[O-])c1	ATXN2 expr inh inconclusive, TGFb inhibitor inconclusive, HepG2 tox 13µM
Cc1ncoc1C(=O)Nc1ccccc1C(N)=O	ATXN viability inconclusive, D3 antag -100
COc1ccc(NC(=O)c2noc3c2CSc2ccccc2-3)cc1Cl	none (no result: ATXN viability, ATXN2 expr inh, D3 antag)
COc1ccc(C(CNC(=O)c2cccc(S(=O)(=O)NCc3ccccc3)c2)N(C)C)cc1 (configuration not stated)	D3 antag -71
CC1(C)OC(=O)C2(Cc3c(F)cccc3N3CCCC32)C(=O)O1 (configuration not stated)	none (no result: ATXN viability, DRD3 agonist, ATXN2 expr inh, D3 antag)
Cc1cc(NC(=O)CCCn2c(C)c3cnn(-c4ccccc4)c(=O)c3c2C)ccc1Br	TGFb inhibitor 7.1µM (no result: ATXN viability, ATXN2 expr inh, D3 antag)
Cc1nc(SCC(=O)O)c2oc3ccccc3c2n1	none
O=C(CN1CCCCC1)N1CCc2ccccc21	D3 antag -85.7
O=C(c1ccccc1)C1CCN(C(=O)c2cccs2)CC1	none
O=C(NNC(=O)c1ccc(Oc2ccc(C3SCCS3)cc2)o1)c1ccc(Cl)cc1	none (no result: ATXN2 expr inh)
Cn1nccc1C(=O)NCC1CCC2(CCN(Cc3cccc4ncccc34)CC2)O1 (configuration not stated)	none (no result: DRD3 agonist, ATXN2 expr inh, TGFb inhibitor, HepG2 tox, D3 antag)
O=S(=O)(Nc1ccc(-c2ccc(NS(=O)(=O)c3ccccc3)cc2)cc1)c1ccccc1	TGFb inhibitor inconclusive, D3 antag inconclusive
O=C(CS(=O)(=O)c1nc(-c2ccc(Cl)cc2)cn1-c1ccccc1)Nc1cccc(Cl)c1	ATXN viability inconclusive, TGFb inhibitor 10µM (no result: D3 antag)
O=C(NCc1ccccc1)C(CCc1ccccc1)n1c(=O)c(-c2ccccc2)nc2ccccc21 (configuration not stated)	D3 antag -71.1 (no result: ATXN viability, ATXN2 expr inh, TGFb inhibitor, HepG2 tox)
O=S(=O)(NCc1nnc2n1CCN(Cc1ccccc1Cl)CC2)c1ccccc1	none (no result: DRD3 agonist, ATXN2 expr inh, TGFb inhibitor, HepG2 tox, D3 antag)
CC(C)CCn1c(SC(C)C#N)nc2ccccc2c1=O (configuration not stated)	none (no result: ATXN viability, DRD3 agonist, ATXN2 expr inh, D3 antag)
Cn1cnnc1SCc1ccc(C(=O)N/N=C(\CCC(=O)O)c2ccc(C(C)(C)C)cc2)cc1	D3 antag -54
COc1cccc(NC(=O)CSc2nnc3scc(-c4ccc(Cl)cc4)n23)c1	none (no result: D3 antag)
Cc1cc(C)cc(NC(=O)CSc2oc(-c3cccs3)nc2S(=O)(=O)c2ccccc2)c1	none (no result: D3 antag)
CC/C(=N\NC(=O)c1csc(C)c1C)c1cccs1	D3 antag inconclusive
O=C(Nc1nccs1)C1CC=CC2CCN(Cc3ccc(Cl)c(Cl)c3)C(=O)C21 (configuration not stated)	none (no result: ATXN viability, DRD3 agonist, ATXN2 expr inh, D3 antag)
COc1ccc(NC(=O)c2ccc(C)cc2Cl)c([N+](=O)[O-])c1	D3 antag -63
O=c1ccc(-c2ccccc2)nn1Cc1c(F)cccc1Cl	ATXN viability inconclusive, TGFb inhibitor inconclusive (no result: D3 antag)
COC1=CC(=O)c2nc(Cl)ccc2C1=O	ATXN viability inconclusive, ATXN2 expr inh 3.2µM, TGFb inhibitor 0.89µM, HepG2 tox 1.3µM, D3 antag -75
COc1cc(-c2nnc(-c3ccc(N4CCOCC4)cc3)o2)cc(OC)c1OC	DRD3 agonist 38
Cc1[nH]nc2nc(SCC(=O)NCCC3=CCCCC3)n(-c3ccc(Br)cc3)c(=N)c12	ATXN viability inconclusive, TGFb inhibitor 16µM, D3 antag inconclusive (no result: ATXN2 expr inh)
CNCCCCOc1ccc(C(C)(C)C)cc1Cl	TGFb inhibitor inconclusive, D3 antag -50
COc1ccc(C(=O)/C=C/C(=O)N(CC(=O)NC2CCCCC2)Cc2ccccc2OC)c(O)c1	ATXN2 expr inh 21.2µM, TGFb inhibitor inconclusive (no result: ATXN viability)
C[C@@H](CN1C2=NC[C@H](C)N2C[C@H]1Cc1ccc(O)cc1)NC(=O)CCC1CCCCC1	D3 antag -66
O=C(C[C@H]1C/C=C\C[C@H](Cc2ccc(F)cc2)C(=O)O[C@@H](c2ccccc2)CNC1=O)N[C@H](CO)Cc1ccccc1	DRD3 agonist 43.3
C=C1CC[C@@H]2[C@](C)(CO)[C@H](O)CC[C@@]2(C)[C@@H]1C/C=C1/C(=O)OC[C@H]1O	none (no result: ATXN viability, ATXN2 expr inh, TGFb inhibitor, HepG2 tox, D3 antag)
CC1CCN(CC(O)COc2cccc(F)c2)CC1 (configuration not stated)	D3 antag -57
CNC(C)CCC=C(C)C (configuration not stated)	none (no result: ATXN viability, ATXN2 expr inh, TGFb inhibitor, HepG2 tox, D3 antag)
COc1ccccc1CNC(=O)N1CCN(S(=O)(=O)c2ccc(Cl)cc2)CC1	none
COc1ccc(C2c3[nH]c4ccccc4c3CCN2C(=O)CCC2CCCC2)cc1 (configuration not stated)	TGFb inhibitor inconclusive (no result: ATXN viability, ATXN2 expr inh, D3 antag)
CCCNC(=O)C(Cc1ccccc1)NC(=O)c1ccccn1 (configuration not stated)	D3 antag -56
Cc1nc([N+](=O)[O-])c(Br)n1Cc1ccccc1	ATXN viability inconclusive, ATXN2 expr inh inconclusive, TGFb inhibitor inconclusive, D3 antag inconclusive
O=C(Nc1cc(Br)ccc1O)C1CC(c2ccccc2Cl)=NO1 (configuration not stated)	TGFb inhibitor 16µM
NCCCC[C@H](NC(=O)[C@@H]1CCCN1C(=O)[C@@H]1CSSC[C@H](N)C(=O)N[C@@H](Cc2ccccc2)C(=O)N[C@@H](Cc2ccccc2)C(=O)N[C@@H](CCC(N)=O)C(=O)N[C@@H](CC(N)=O)C(=O)N1)C(=O)NCC(N)=O	none (no result: ATXN2 expr inh, TGFb inhibitor, HepG2 tox, D3 antag)
Cc1cc(C)cc(NC(=O)Cc2csc(COc3cccc(C)c3)n2)c1	none (no result: D3 antag)
CCN(CC)c1ccccc1/C=C/[n+]1ccc(CCCCI)c2ccccc21	TGFb inhibitor inconclusive (no result: ATXN viability, DRD3 agonist, ATXN2 expr inh, D3 antag)
